Where “and” joins values, the source holds several entries; their conditions need not be identical. Equal values may be shown once. ± gives the standard deviation of the averaged measurements.
Columns and labels:
Conditions in all cases: concentration: 10 µM; 24 h
HCC1569 [1] = assay: cell number relative to DMSO (% of DMSO); higher = more cells (less growth inhibition / toxicity)
Summary of the method: (§1)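 HCC1569 and TDF cells were seeded at 800 per well in 384-well plates in RPMI with 10% FBS and treated with compounds at 10 µM for 24 h at 37 °C, in triplicate. After fixation in 3.7% formaldehyde, cells were stained with a rabbit anti-H1.0 antibody, an AlexaFluor 647 secondary and DAPI, and six fields per well were imaged at ×10. H1.0 nuclear intensity or cell number is given as percent of the plate control, using the median of replicates, with HCC1569 values smoothed for positional effects.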

TDF [2] = assay: as above
Summary of the method: as §1

TDF [3] = assay: H1.0 immunofluorescence intensity relative to DMSO (% of DMSO); higher = stronger H1.0 induction, active = 120 or more
Summary of the method: as §1

HCC1569 [4] = assay: H1.0 immunofluorescence intensity relative to DMSO (% of DMSO); higher = stronger H1.0 induction, active = 140 or more
Summary of the method: as §1
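For H1.0 immunofluorescence intensity relative to DMSO in this document: TDF is a line of transformed human dermal fibroblasts of mesenchymal origin.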
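For cell number relative to DMSO in this document: TDF denotes transformed human dermal fibroblasts of mesenchymal origin.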

Structure (SMILES)	cell number (HCC1569 [1])	cell number (TDF [2])	H1.0 immunofluorescence intensity (TDF [3])	H1.0 immunofluorescence intensity (HCC1569 [4])
CCCc1c(OCCCCc2nn[nH]n2)ccc(C(C)=O)c1O	104	101 and 110	97.5 (inactive) and 94.5 (inactive)	105 (inactive)
C=C1CCC2OC2(C)CCC2C1CC2(C)C (stereo not given) [Caryophylline]	104	99	105 (inactive)	91.3 (inactive)
CS(=O)(=O)O.Cn1cc(C(F)(F)F)nc1-c1ccc(OCC(O)CNCCOc2ccc(O)c(C(N)=O)c2)cc1 (stereo not given)	97.2	92.5	94.5 (inactive)	96.4 (inactive)
CCCCCCCCCCCCCCCC(=O)C(F)(F)F	103	108	93.3 (inactive)	94.4 (inactive)
Cl.N=c1ccn2c(n1)OC1C(O)C(CO)OC12 (stereo not given) [Ancitabine hydrochloride]	73.5	50.3	109 (inactive)	92 (inactive)
O=C(Nc1nc2ccc(NC(=O)C34CC5CC(CC(C5)C3)C4)cc2s1)c1ccccc1	45	20.4	170 (active)	146 (active)
COc1cc(C2c3cc4c(cc3C(OC3OC5COC(C)OC5C(O)C3O)C3COC(=O)C23)OCO4)cc(OC)c1O (stereo not given) [Etoposide]	74.1 ± 1.6	42.1 ± 4.8	125 (active)	95.1 (inactive)
Cn1cc(C2=C(c3cn(CCCSC(=N)N)c4ccccc34)C(=O)NC2=O)c2ccccc21	53.9	21.3	113 (inactive)	238 (active)
COc1ccc(-c2cc(C(O)C3CCCCN3)c3ccccc3n2)cc1.Cl.Cl (stereo not given)	68.2	24.8	169 (active)	157 (active)
CCc1cccc2c3c([nH]c12)C(CC)(CC(=O)O)OCC3 (stereo not given) [Etodolac]	98.6	101	97 (inactive)	105 (inactive)
CS(=O)(=O)CCNCc1ccc(-c2ccc3ncnc(Nc4ccc(OCc5cccc(F)c5)c(Cl)c4)c3c2)o1.Cc1ccc(S(=O)(=O)O)cc1.Cc1ccc(S(=O)(=O)O)cc1 [Lapatinib ditosylate]	88.5	94.3	93.5 (inactive)	110 (inactive)
CCN1CCCC1CNC(=O)c1cc(S(N)(=O)=O)ccc1OC (single isomer, unassigned; (-)) [(-)-Sulpiride]	99.4	101	90.9 (inactive)	98.5 (inactive)
Cc1cnc(C(=O)NCCc2ccc(S(=O)(=O)NC(=O)NC3CCCCC3)cc2)cn1 [Glipizide]	106 ± 3.7	107 ± 6.9	96.6 (inactive)	103 (inactive)
CN(C)CC(=O)Nc1ccc2[nH]c(=O)c3ccccc3c2c1.Cl.O	101	99.1	97.4 (inactive)	91.3 (inactive)
CCCCCC=CCC=CCC=CC=CC(O)CCCC(=O)O (stereo not given)	97	103	104 (inactive)	105 (inactive)
CCC1Cc2cc(O)ccc2C2=C1c1ccc(O)cc1CC2CC [(R,R)-cis-Diethyl tetrahydro-2,8-chrysenediol]	87.5	110	87.9 (inactive)	107 (inactive)
O=C(O)c1cc(N(Cc2ccccc2O)Cc2ccccc2O)ccc1O [Lavendustin B]	102	95.2	94.5 (inactive)	93.1 (inactive)
COC(=O)C1=C(C)NC(C)=C(C(=O)OCCN(C)Cc2ccccc2)C1c1cccc([N+](=O)[O-])c1.Cl (stereo not given) [Nicardipine.HCl]	96.8	100	98.7 (inactive)	107 (inactive)
O=C1N(c2ccccc2)c2ccccc2C1(Cc1ccncc1)Cc1ccncc1 [Linopirdine]	108	112	93.9 (inactive)	94.7 (inactive)
Nc1ccn(C2OC(CO)C(O)C2(F)F)c(=O)n1 (stereo not given) [Gemcitabine]	74.8	42.4	122 (active)	96.6 (inactive)
COc1cc2ncnc(Nc3ccc(O)cc3)c2cc1OC	100	115	89 (inactive)	96.6 (inactive)
Nc1nnc(-c2cccc(Cl)c2Cl)c(N)n1 [Lamotrigine]	99.6 ± 2.1	105 ± 2	87.7 (inactive)	101 (inactive)
COC(=O)c1c(-c2cc(OC)c(OC)c(OC)c2)c2ccc(OCc3ccccn3)cc2c(=O)n1-c1ccc(N)cc1.O=S(=O)(O)O	100	113	95.1 (inactive)	102 (inactive)
N#Cc1c(N(CC(=O)[O-])CC(=O)[O-])sc(C(=O)[O-])c1CC(=O)[O-].[Sr+2].[Sr+2]	100	109	86.6 (inactive)	105 (inactive)
CC1C=CC=CC=CC=CC=CC=CC=CC(OC2OC(C)C(O)C(N)C2O)CC2OC(O)(CC(O)CC(O)C(O)CCC(O)CC(O)CC(=O)OC(C)C(C)C1O)CC(O)C2C(=O)O (stereo not given) [Amphotericin B]	97.4	89.9	105 (inactive)	83.9 (inactive)

Reference: the supplement of paper PMC7156485
